From PubChem BioAssay AID624141 (Broad Institute, 2012) come the findings set out here.

Out of some 17,000 compounds screened, about 260 (1.5%) were called active. The sample holds actives, similar compounds and a random draw of the others, so the mix is not that of the screen.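 Rule for the calls: active = spot fluorescence over background with P-value below 7% in all four replicate spots, showing protein binding; inactive = the rest.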

The target in this assay is Myc proto-oncogene protein (Homo sapiens) (UniProt P01106). The assay is described as follows: binders of human c-Myc, primary screen, biochemical, small molecule microarray, anti-His fluorescence (AID 624141). The note with it: His-c-Myc binding.
Myc proto-oncogene protein (Homo sapiens), sequence (P01106 whole entry, looked up): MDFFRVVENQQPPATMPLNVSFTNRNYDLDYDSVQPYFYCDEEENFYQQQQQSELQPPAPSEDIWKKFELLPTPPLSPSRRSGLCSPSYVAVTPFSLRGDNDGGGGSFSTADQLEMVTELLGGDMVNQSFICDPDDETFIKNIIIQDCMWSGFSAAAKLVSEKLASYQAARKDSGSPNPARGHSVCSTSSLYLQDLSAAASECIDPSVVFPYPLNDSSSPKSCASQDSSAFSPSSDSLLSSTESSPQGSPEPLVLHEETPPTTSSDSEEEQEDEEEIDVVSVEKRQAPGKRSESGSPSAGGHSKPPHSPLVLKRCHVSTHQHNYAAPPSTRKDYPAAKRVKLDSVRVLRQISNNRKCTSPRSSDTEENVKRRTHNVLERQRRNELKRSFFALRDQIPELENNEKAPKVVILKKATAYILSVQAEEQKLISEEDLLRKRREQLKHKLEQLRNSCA
Regarding `C[C@@H]1CN([C@@H](C)CO)C(=O)c2cc(NC(=O)CCCN(C)C)ccc2O[C@@H](C)CCCCO[C@H]1CN(C)Cc1ccc2c(c1)OCO2`, the compound was classed as inactive.

`C[C@@H]1CN([C@H](C)CO)C(=O)c2cccc(NS(C)(=O)=O)c2O[C@@H]1CN(C)C(=O)Nc1cccc2ccccc12`: the outcome was inactive.

In the case of `C[C@@H]1CN([C@@H](C)CO)C(=O)CCCn2cc(nn2)CO[C@@H]1CN(C)C(=O)C1CCCCC1`, the result was inactive.

With `O=[N+]([O-])c1ccc(NCCNS(=O)(=O)c2ccc(Br)cc2)c(C(F)(F)F)c1`, the compound was classed as inactive.

As for `C[C@@H]1CN([C@@H](C)CO)C(=O)c2cc(NC(=O)Cc3ccccc3)ccc2O[C@@H](C)CCCCO[C@@H]1CN(C)C(=O)Nc1ccccc1`, the compound was called inactive.

For `C[C@H](CO)N1C[C@H](C)[C@@H](CN(C)S(=O)(=O)c2ccc(Oc3ccccc3)cc2)OCc2cn(nn2)CCCC1=O`, the call was inactive.

Consider `C[C@@H]1CCCCO[C@H](CN(C)C(=O)Nc2ccc3c(c2)OCO3)[C@H](C)CN([C@H](C)CO)C(=O)c2cc(NS(C)(=O)=O)ccc2O1`, for which the result was inactive.

In the case of `C[C@H]1CN([C@@H](C)CO)C(=O)c2cccc(NC(=O)c3cnccn3)c2O[C@H]1CN(C)C(=O)Nc1ccccc1`, the call was inactive.

Turning to `NC(=O)C1=C[C@H](c2csc3ccccc23)C[C@H](OCc2ccc(CO)cc2)O1`, the compound was classed as inactive.

Consider `C[C@@H]1CN([C@H](C)CO)C(=O)c2cc(NC(=O)Nc3ccc4c(c3)OCO4)ccc2O[C@@H]1CN(C)Cc1ccc(C(F)(F)F)cc1`, for which the outcome was inactive.

Take `Cc1noc(C)c1NC(=O)Nc1ccc2c(c1)CC(=O)N([C@@H](C)CO)C[C@@H](C)[C@@H](CN(C)C(=O)NC(C)C)O2`: the result was inactive.

Consider `C[C@H]1CN([C@@H](C)CO)C(=O)c2cccc(NC(=O)c3cnccn3)c2O[C@H]1CN(C)S(=O)(=O)c1cn(C)cn1`, for which the outcome was inactive.

For the compound `C[C@@H]1CCCCO[C@@H](CN(C)Cc2ccncc2)[C@@H](C)CN([C@@H](C)CO)C(=O)c2cc(N(C)C)ccc2O1`, the compound was called inactive.

Turning to `O=C1O[C@@H](c2ccccc2)[C@@H](c2ccccc2)N2[C@@H](c3ccc(O)cc3)[C@]3(C(=O)Nc4ccccc43)[C@@H](C(=O)O)[C@H]12`, the call was inactive.

With `CC(=O)Nc1ccc(C(=O)CSc2nnc(C)s2)cc1`, the result was inactive.

With `C=C1C[C@@]23CC[C@@H]4[C@](C)(CO)CCC[C@@]4(C)[C@@H]2CC[C@@H]1C3`, the result was inactive.

For `Cc1scc(C(=O)NCCc2ccc(S(N)(=O)=O)cc2)c1-c1ccccc1`, the compound was called inactive.

With `CCn1c(SCC(=O)Nc2sc3c(c2C#N)CCCC3)nnc1-c1ccccc1O`, the call was inactive.

On to `Cc1c(NC(=O)/C(C#N)=C/c2ccccc2Cl)c(=O)n(-c2ccccc2)n1C`, for which the result was inactive.

Regarding `COc1ccc(S(=O)(=O)N(C)C[C@@H]2Oc3ccc(NC(=O)CCC(F)(F)F)cc3C(=O)N([C@@H](C)CO)C[C@H]2C)cc1`, the compound was called inactive.

Turning to `C[C@H](CO)N1C[C@H](C)[C@H](CN(C)C(=O)Nc2ccc(C(F)(F)F)cc2)Oc2ccc(NS(=O)(=O)c3ccccc3)cc2CC1=O`, the outcome was inactive.

On to `C/C=C(\C)C(=O)OC(/C=C/C(O)C(C)O)C1C=CC(=O)O1` (configuration not stated), for which the compound was called inactive.

In the case of `Cc1cccc(OCCCC(=O)Nc2sc3c(c2C(N)=O)CCCC3)c1C`, the result was inactive.

As to `C[C@@H]1CN([C@@H](C)CO)C(=O)Cc2cc(NC(=O)Cc3cn(C)c4ccccc34)ccc2O[C@H]1CN(C)C(=O)NC1CCCCC1`, the outcome was inactive.

Regarding `CN(CC(=O)O)S(=O)(=O)c1ccc(F)c2ccccc12`, the compound was classed as inactive.

Take `C[C@@H]1CN([C@@H](C)CO)C(=O)Cc2cc(NC(=O)Nc3ccc(F)cc3)ccc2O[C@@H]1CN(C)C`: the outcome was inactive.

For the compound `O=C(c1ccc(F)cc1)C1CCN(CCCCc2ccccc2)CC1`, the compound was classed as inactive.

Consider `Cc1noc(C)c1S(=O)(=O)Nc1ccc2c(c1)C(=O)N([C@H](C)CO)C[C@H](C)[C@@H](CN(C)C(=O)CCC(F)(F)F)OCCCC[C@H](C)O2`, for which the result was inactive.

In the case of `C[C@H](CO)N1C[C@H](C)[C@@H](CN(C)S(=O)(=O)c2cccs2)Oc2ccc(NC(=O)Nc3cccc4ccccc34)cc2CC1=O`, the compound was called inactive.

Turning to `CN1CCN(C(=O)C2=C[C@@H](c3ccc(Br)cc3)C[C@@H](OCCCCO)O2)CC1`, the result was inactive.

`O=C(NCC1CCCO1)c1ccc(NC(=O)c2cc(-n3cnnc3)ccc2Cl)cc1` (configuration not stated): the outcome was inactive.

`C=CC1c2cc(O)c(OC)cc2CCN1Cc1cccc(OC(F)(F)F)c1` (configuration not stated): the outcome was inactive.

Take `C[C@@H]1CCCCO[C@H](CN(C)C(=O)Nc2ccccc2)[C@H](C)CN([C@@H](C)CO)C(=O)c2cc(N(C)C)ccc2O1`: the call was inactive.

With `C[C@H]1CN([C@@H](C)CO)C(=O)Cc2cc(NC(=O)Nc3ccccc3)ccc2O[C@H]1CN(C)Cc1ccncc1`, the outcome was inactive.

On to `O=C(O)CCC(=O)Nc1ccc(-c2nc3ccccc3o2)cc1`, for which the compound was called inactive.

On to `C[C@@H]1CN([C@H](C)CO)C(=O)c2cc(NS(=O)(=O)c3ccccc3)ccc2O[C@@H](C)CCCCO[C@@H]1CN(C)C(=O)CCC(F)(F)F`, for which the compound was classed as inactive.

For `COc1ccc(C#Cc2ccc3c(c2)[C@]2(C(=O)N3)[C@H](C(=O)N3CCc4cc(OC)c(OC)cc4C3)[C@H]3C(=O)O[C@H](c4ccccc4)[C@H](c4ccccc4)N3[C@@H]2c2ccc(O)cc2)cc1`, the call was inactive.

For the compound `C[C@H](CO)N1C[C@H](C)[C@@H](CN(C)S(=O)(=O)c2cn(C)cn2)OCCCC[C@H](C)Oc2ccc(NC(=O)Cc3ccccc3)cc2C1=O`, the compound was called inactive.

With `O=C(COc1ccc(C(=O)Nc2ccccc2Cl)cc1)Nc1ccc(Oc2ccccc2)cc1`, the compound was called inactive.

Turning to `C[C@@H]1CN([C@H](C)CO)C(=O)Cc2cc(NC(=O)C3CC3)ccc2O[C@H]1CN(C)Cc1ccc2c(c1)OCO2`, the compound was classed as inactive.

`O=C(NCc1ccco1)c1nc2ncccn2n1`: the compound was classed as inactive.

Regarding `COc1ccccc1NC(=O)c1ccc(OCC(=O)Nc2ccccc2F)cc1`, the call was inactive.

With `C[C@H](CO)N1C[C@H](C)[C@H](CN(C)C(=O)Nc2ccc(C(F)(F)F)cc2)Oc2ccc(NC(=O)Nc3ccccc3)cc2C1=O`, the compound was called inactive.

`C[C@@H]1CN([C@H](C)CO)C(=O)c2cc(NC(=O)c3ccncc3)ccc2O[C@@H]1CN(C)C(=O)Nc1ccc(F)cc1`: the compound was classed as inactive.

Consider `C[C@H](CO)N1C[C@H](C)[C@H](CN(C)Cc2ccc(C(=O)O)cc2)Oc2c(NC(=O)C3CCOCC3)cccc2C1=O`, for which the result was inactive.

Consider `Cc1nn(-c2ccccc2)c(CC(C)(C)C(=O)O)c1C(=O)O`, for which the result was inactive.

For the compound `C[C@@H]1CN([C@@H](C)CO)C(=O)CCCn2cc(nn2)CO[C@H]1CN(C)C(=O)Nc1ccc(N2CCCCC2)cc1`, the outcome was inactive.
